Measured values as given in the OligoGym collection.

What follows are sequences tested against PRODH2 (assay: pooled miR-30 sensor sort-seq; sequence = guide strand). Conditions: shRNA.
Also: reference of the scale not given here.

Sequence	sensor-assay potency score (higher = more potent)
TTGCTTCCTCTTAAAATTGGAA	-1.06
TAACAGGTCCGGAGCATCCTGG	-1.03
TGAAAATACGGTTCTCACGTTT	0.0951
AAACGCTGTAGTGTTATTGAAT	-0.964
TAGTGTTATTGAATACATTTGA	-0.549
TTATTGAATACATTTGAAAATA	-1.75
AAAATTGGAAACGCTGTAGTGT	-0.189

What follows are sequences tested against PROM2 in the same assay as above. Conditions: shRNA.

Sequence	sensor-assay potency score (higher = more potent)
TTGGGGGACATCAGAGACCAGG	-1.48
TTGTGCTCTGTCTTCACTCGTC	0.345
TCACACAGGATCACACGGCTGT	0.353
TTGAGCTGCAGGACTGTCCAGA	-0.114
TAGGACATCTGAGGTCTCCAGC	-0.69
TTCAGCTCTTGCACCACGCTGG	-0.154
TTCTCCTCCTGGACCATGCTGG	-0.874
TTGACGGCAAAGATGATGCTGG	-0.136
TGTAGGTCTCGTATCTCTGCAC	-0.146
TTGGCTAGGACATCTGAGGTCT	0.382
TAGCTTGTTGGTATACTGGTTG	-0.045
TATTTGGAGGTCTTGACGGCAA	-0.214

The sequences below were run against PRPS1 in the same assay as above. Conditions: shRNA.

Sequence	sensor-assay potency score (higher = more potent)
TTGTCATTGATTTCGCCACAAC	-1.49
TCAGGTGAGACAATAGTGCAGT	0.663
TAAATTGTCATTGATTTCGCCA	-0.0544
TAATATGATCTGCACCTGCTAC	-0.935
TCACTCTCTTAGCTCCACCAGC	-0.945
TATCTTTCTTATCCTGCCGGGC	-0.757
TTATCTTTCTTATCCTGCCGGG	0.175
TTTGCAACAAGCTTGGCTGAGA	-0.163
TACACTTTCACCAATTTCCACA	-0.758
TATTGGTGACTACTACTGCCTC	-1.03
TGATAATATGATCTGCACCTGC	-0.404
TTGGTGACTACTACTGCCTCAA	-0.00628

Each sequence was assayed against PRPS2 in the same assay as above. Conditions: shRNA.

Sequence	sensor-assay potency score (higher = more potent)
TGTCCTTTTTATCTTGTCGGGC	-0.556
TTGTCGTTAATTTCCCCGCAGC	-0.905
TATTTATTCTGGAAATAGCTGG	-0.496
TTTCATTTTGTCCTCTTGCGGA	-0.379
TATACTTGAAAGTTGTCGCCTC	0.742
TTGTCCTTTTTATCTTGTCGGG	-0.968
TTCATTTTGTCCTCTTGCGGAA	-0.733
TTAGCATATACAAAGATCTGAT	-0.612
TTCTGGAAATAGCTGGTCCAGA	-1.31
